Reference: PubChem BioAssay (EPA / NIEHS)
Results filed as inconclusive are left out. Active and inactive are the calls of the source. The calls were made as follows, unless noted: active = hit-call score of the fitted dose curve at least 0.9, where 1 is the maximum; inactive = score below 0.9.

Experiments:
[1] = ATG_NFI_CIS: Attagene CIS-FACTORIAL HepG2 Assay for human Nuclear Factor I (NFI) (AID 2282989); details: HepG2 cis-regulatory reporter, NFI response element transcription; actives raise or lower the signal
In short: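 Reporter transcription driven by endogenous transcription factors in HepG2 cells; 24 h treatment. Quantitation by labelled RT-PCR fragments on capillary electrophoresis, gain- or loss-of-signal relative to DMSO.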

[2] = biological target: Myc proto-oncogene protein (Homo sapiens) (UniProt P01106); test: ATG_Myc_CIS: Attagene CIS-FACTORIAL HepG2 Assay for human Myelocytomatosis (Myc) Proto-Oncogene Transcription Factor (AID 2282990); details: HepG2, Attagene cis-reporter transcription factor activity; actives raise or lower the signal
In short: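 Transiently transfected HepG2 cells bearing cis-promoter reporter units for endogenous transcription factors; 24 h exposure. Reporter mRNA measured by RT-PCR, 6-FAM primer extension, HpaI cut and capillary electrophoresis; bidirectional fit relative to DMSO.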

[3] = ATG_NRF2_ARE_CIS: Attagene CIS-FACTORIAL HepG2 Assay for human Nuclear Factor Erythroid 2 Related Factor 2 (NFR2) response to Antioxidant Response Elements (ARE) (AID 2282992); details: HepG2 Attagene ARE/NRF2 reporter, transcription factor activity; actives raise or lower the signal
In short: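 Endogenous transcription factor activity read out as reporter transcript levels (RT-PCR plus capillary electrophoresis, fluorescence) in transiently transfected HepG2 cells. Measured at 24 h after dosing; gain or loss of signal fitted versus DMSO.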

[4] = ATG_Oct_MLP_CIS: Attagene CIS-FACTORIAL HepG2 Assay for human Octamer-Binding Transcription Factor (Oct) (AID 2282993); details: HepG2 Attagene cis-factorial Oct reporter, mRNA; actives raise or lower the signal
In short: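 Transfected HepG2 cells, 24 h treatment. Reporter mRNA quantified by RT-PCR–capillary electrophoresis; bidirectional fitting against DMSO.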

[5] = biological target: Cellular tumor antigen p53 (Homo sapiens) (UniProt P04637); test: ATG_p53_CIS: Attagene CIS-FACTORIAL HepG2 Assay for human p53 Transcription Factor (AID 2282994); details: HepG2 p53 cis-element reporter, Attagene mRNA; actives raise or lower the signal
In short: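 Endogenous p53 activity read in transiently transfected HepG2 from a cis-element-driven reporter transcript after 24 h exposure. RNA reverse-transcribed, PCR-amplified, fluorescently labelled and sized by capillary electrophoresis; gain or loss fitted against DMSO baseline.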

[6] = BSK_3C_TissueFactor: BioMAP Diversity Plus: 3C Assay for Tissue Factor Biomarker Activity (AID 2282997); details: BioMAP 3C HUVEC, tissue factor biomarker readout; actives raise or lower the signal
In short: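 In this endothelial system, HUVEC are treated for 24 h and Tissue Factor is assessed by ELISA, normalised to DMSO.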

[7] = BSK_3C_uPAR: BioMAP Diversity Plus: 3C Assay for Urokinase-type plasminogen activator receptor (uPAR) Biomarker Activity (AID 2282998); details: BioMAP 3C HUVEC, uPAR biomarker ELISA; actives raise or lower the signal
In short: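 Readout: ELISA for surface uPAR. System: human umbilical vein endothelial primary cells, 24 h after chemical exposure. Analysis: bidirectional fit, DMSO baseline.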

[8] = BSK_3C_VCAM1: BioMAP Diversity Plus: 3C Assay for Vascular cell adhesion molecule 1 (VCAM1) Biomarker Activity (AID 2282999); details: BioMAP 3C HUVEC, VCAM1 ELISA, cytokine-stimulated; actives raise or lower the signal
In short: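 HUVEC primary cells, 24 h compound exposure; VCAM-1 by ELISA; gain/loss of signal fitted bidirectionally vs DMSO baseline.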

[9] = biological target: human Peroxisome Proliferator-activated Receptor alpha (PPARa), PPARA (gene 5465) (UniProt Q07869); test: ATG_PPARa_TRANS: Attagene TRANS-FACTORIAL HepG2 Assay for human Peroxisome Proliferator-activated Receptor alpha (PPARa) (AID 2283001; active = hit-call score of the fitted dose curve at least 0.9, where 1 is the maximum;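 as to AC50: potency for gain of reporter signal over DMSO so agonist or activator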)
In short: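 Transient HepG2 transfection, GAL4-UAS reporters, NR-Gal4 chimeras; 24 h compound exposure. Readout: reporter transcripts by RT-PCR, 6-FAM primer extension, HpaI digest, capillary electrophoresis. Positive direction vs DMSO baseline.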

[10] = read-out: Intercellular Adhesion Molecule 1 (ICAM1), ICAM1 (gene 3383); test: BSK_3C_ICAM1: BioMAP Diversity Plus: 3C Assay for Intercellular Adhesion Molecule 1 (ICAM1) Biomarker Activity (AID 2283003); details: primary human endothelial cells (HUVEC); actives raise or lower the signal
In short: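 Using DMSO as baseline, bidirectional curve fitting was applied to ICAM-1 ELISA signals from HUVEC in the 3C system, measured 24 h after compound addition.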

[11] = biological target: human Retinoic Acid Receptor beta (RARb), RARB (gene 5915) (UniProt P10826); test: ATG_RARb_TRANS: Attagene TRANS-FACTORIAL HepG2 Assay for human Retinoic Acid Receptor beta (AID 2283004; active = hit-call score of the fitted dose curve at least 0.9, where 1 is the maximum)
In short: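 Fluorescent capillary-electrophoresis detection of GAL4-UAS reporter mRNA defines the endpoint, with induction over DMSO-treated wells scored as activity. Transiently transfected human hepatoma HepG2 cells expressing exogenous NR–Gal4 proteins are exposed to test chemicals for 24 h.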

[12] = biological target: Retinoic acid receptor alpha (Homo sapiens) (UniProt P10276); test: ATG_RARa_TRANS: Attagene TRANS-FACTORIAL HepG2 Assay for human Retinoic Acid Receptor alpha (RARa) (AID 2283005; active = hit-call score of the fitted dose curve at least 0.9, where 1 is the maximum)
In short: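 HepG2 transiently transfected with multiplex GAL4-UAS reporter units including a human RARa–GAL4 chimera; 24 h compound exposure. Reporter mRNA quantified by RT-PCR, 6-FAM labeling and capillary electrophoresis; gain of signal versus DMSO.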

[13] = BSK_3C_Proliferation: Cell Proliferation Assessment in the BioMAP Diversity Plus: 3C Assay (AID 2283006); details: primary human endothelial cells (HUVEC);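 as to AC50: potency may reflect either rise or fall in cell number versus DMSO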
In short: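 Measured here: sulforhodamine B (0.1%) staining of TCA-fixed sub-confluent umbilical vein endothelial cultures 48 h post-dosing, absorbance 560 nm. DMSO served as negative control and baseline; both signal gain and loss were modelled.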

[14] = biological target: Nuclear receptor subfamily 1 group I member 2 (Homo sapiens) (UniProt O75469); test: ATG_PXR_TRANS: Attagene TRANS-FACTORIAL HepG2 Assay for human Pregnane X Receptor (PXR) (AID 2283008; active = hit-call score of the fitted dose curve at least 0.9, where 1 is the maximum)
In short: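 Transactivation by exogenous PXR–GAL4 fusion measured as reporter transcript induction after 24 h compound treatment of transfected human HepG2 cells. Read-out via RT-PCR and capillary electrophoresis of labelled fragments, fitted upward relative to DMSO.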

[15] = biological target: human RAR-related Orphan Receptor beta (RORb), RORB (gene 6096) (UniProt Q92753); test: ATG_RORb_TRANS: Attagene TRANS-FACTORIAL HepG2 Assay for human RAR-related Orphan Receptor beta (RORb) (AID 2283010; active = hit-call score of the fitted dose curve at least 0.9, where 1 is the maximum)
In short: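 Multiplexed transcription-factor reporter assay: HepG2 cells transiently carrying NR-Gal4/GAL4-UAS constructs, 24 h treatment, mRNA quantified by RT-PCR plus capillary electrophoresis fluorescence; activity scored as induction over DMSO.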

[16] = ATG_NF_kB_CIS: Attagene CIS-FACTORIAL HepG2 Assay for human Nuclear Factor Kappa B (NF-kB) (AID 2282991); details: HepG2 Attagene cis-factorial NF-kB reporter mRNA; actives raise or lower the signal
In short: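 Endogenous transcription factor activity in HepG2 was captured via cis-regulated reporter constructs; after 24 h dosing, reporter mRNA was reverse-transcribed, amplified, fluorescently labelled and sized by capillary electrophoresis, with activity fitted bidirectionally relative to DMSO.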

[17] = biological target: human Peroxisome Proliferator-activated Receptor delta (PPARd), PPARD (gene 5467) (UniProt Q03181); test: ATG_PPARd_TRANS: Attagene TRANS-FACTORIAL HepG2 Assay for human Peroxisome Proliferator-activated Receptor delta (PPARd) (AID 2283002; active = hit-call score of the fitted dose curve at least 0.9, where 1 is the maximum)
In short: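 HepG2 cells transiently transfected with GAL4-UAS multiplexed reporter units driven by exogenous chimeric NR-GAL4 proteins; 24 h compound exposure. Reporter mRNA measured by RT-PCR, 6-FAM primer extension, HpaI digestion and capillary electrophoresis; gain of signal fitted relative to DMSO.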

[18] = biological target: Peroxisome proliferator-activated receptor gamma (Homo sapiens) (UniProt P37231); test: ATG_PPARg_TRANS: Attagene TRANS-FACTORIAL HepG2 Assay for human Peroxisome Proliferator-activated Receptor-gamma (PPARg) (AID 2283007; active = hit-call score of the fitted dose curve at least 0.9, where 1 is the maximum)
In short: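 A TRANS-format multiplexed reporter assay measures activity of an exogenous chimeric NR-Gal4 protein in HepG2 cells. After 24 h of chemical exposure, reporter transcripts are amplified, fluorescently labelled and sized by capillary electrophoresis, with gain of signal scored against DMSO.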

[19] = BSK_4H_Eotaxin3: BioMAP Diversity Plus: 4H Assay for Eotaxin 3 Biomarker Activity (AID 2283000); details: primary human endothelial cells (HUVEC); actives raise or lower the signal;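 also: CCL26 protein level quantified by ELISA in parallel with SRB cytotoxicity check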
In short: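 ELISA quantitation of CCL26 (Eotaxin-3) protein from chemically dosed human vascular endothelial cells at 24 h; increases and decreases both scored relative to DMSO-treated baseline.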

[20] = biological target: human Retinoic Acid Receptor gamma (RARg), RARG (gene 5916) (UniProt P13631); test: ATG_RARg_TRANS: Attagene TRANS-FACTORIAL HepG2 Assay for human Retinoic Acid Receptor gamma (RARg) (AID 2283009; active = hit-call score of the fitted dose curve at least 0.9, where 1 is the maximum)
In short: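 Gain-of-signal relative to DMSO is reported from fluorescent capillary electrophoresis of RT-PCR reporter products. These came from HepG2 cells expressing transfected RARg-GAL4 chimeras with UAS reporters, harvested 24 h after dosing.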

Measured: AC50

Sequence of human Peroxisome Proliferator-activated Receptor delta (PPARd), PPARD (gene 5467) (Q03181 whole entry, looked up, the tested form may be a part): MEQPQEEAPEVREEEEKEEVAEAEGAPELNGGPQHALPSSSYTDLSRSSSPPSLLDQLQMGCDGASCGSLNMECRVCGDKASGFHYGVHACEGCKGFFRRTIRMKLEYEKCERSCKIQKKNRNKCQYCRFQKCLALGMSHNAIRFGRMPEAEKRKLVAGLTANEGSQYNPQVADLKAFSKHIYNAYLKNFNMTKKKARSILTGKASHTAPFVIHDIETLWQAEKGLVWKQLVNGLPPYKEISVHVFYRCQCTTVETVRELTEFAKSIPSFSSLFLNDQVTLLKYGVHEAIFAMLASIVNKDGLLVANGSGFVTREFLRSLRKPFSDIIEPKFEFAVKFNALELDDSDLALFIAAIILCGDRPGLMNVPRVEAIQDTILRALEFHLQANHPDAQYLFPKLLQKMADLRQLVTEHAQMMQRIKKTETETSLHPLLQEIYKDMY
Sequence of Retinoic acid receptor alpha (Homo sapiens) (P10276 whole entry, looked up, the tested form may be a part): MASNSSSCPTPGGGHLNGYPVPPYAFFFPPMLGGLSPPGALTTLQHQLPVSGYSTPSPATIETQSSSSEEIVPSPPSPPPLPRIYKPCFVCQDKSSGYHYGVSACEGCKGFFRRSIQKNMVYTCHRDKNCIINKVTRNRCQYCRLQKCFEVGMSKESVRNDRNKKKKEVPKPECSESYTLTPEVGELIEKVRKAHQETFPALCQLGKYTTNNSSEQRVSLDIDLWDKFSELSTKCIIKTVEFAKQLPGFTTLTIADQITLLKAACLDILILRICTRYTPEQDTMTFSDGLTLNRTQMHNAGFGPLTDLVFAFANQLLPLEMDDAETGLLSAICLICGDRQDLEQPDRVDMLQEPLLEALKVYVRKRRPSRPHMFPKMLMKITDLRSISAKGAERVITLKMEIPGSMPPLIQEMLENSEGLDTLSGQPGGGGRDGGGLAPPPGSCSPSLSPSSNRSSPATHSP
Sequence of Myc proto-oncogene protein (Homo sapiens) (P01106 whole entry, looked up): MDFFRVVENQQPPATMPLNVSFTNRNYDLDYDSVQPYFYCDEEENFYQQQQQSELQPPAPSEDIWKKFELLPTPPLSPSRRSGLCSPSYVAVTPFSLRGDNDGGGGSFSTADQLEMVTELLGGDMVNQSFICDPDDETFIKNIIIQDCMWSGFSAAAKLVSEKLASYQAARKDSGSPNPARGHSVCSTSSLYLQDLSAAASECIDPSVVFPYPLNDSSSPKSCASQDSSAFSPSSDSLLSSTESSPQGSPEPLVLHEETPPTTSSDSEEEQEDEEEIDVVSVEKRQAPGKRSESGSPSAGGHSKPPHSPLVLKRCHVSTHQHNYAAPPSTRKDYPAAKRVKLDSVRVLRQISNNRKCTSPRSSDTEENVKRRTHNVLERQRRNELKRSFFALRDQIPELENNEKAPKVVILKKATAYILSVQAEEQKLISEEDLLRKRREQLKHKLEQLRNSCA
Sequence of Peroxisome proliferator-activated receptor gamma (Homo sapiens) (P37231 whole entry, looked up, the tested form may be a part): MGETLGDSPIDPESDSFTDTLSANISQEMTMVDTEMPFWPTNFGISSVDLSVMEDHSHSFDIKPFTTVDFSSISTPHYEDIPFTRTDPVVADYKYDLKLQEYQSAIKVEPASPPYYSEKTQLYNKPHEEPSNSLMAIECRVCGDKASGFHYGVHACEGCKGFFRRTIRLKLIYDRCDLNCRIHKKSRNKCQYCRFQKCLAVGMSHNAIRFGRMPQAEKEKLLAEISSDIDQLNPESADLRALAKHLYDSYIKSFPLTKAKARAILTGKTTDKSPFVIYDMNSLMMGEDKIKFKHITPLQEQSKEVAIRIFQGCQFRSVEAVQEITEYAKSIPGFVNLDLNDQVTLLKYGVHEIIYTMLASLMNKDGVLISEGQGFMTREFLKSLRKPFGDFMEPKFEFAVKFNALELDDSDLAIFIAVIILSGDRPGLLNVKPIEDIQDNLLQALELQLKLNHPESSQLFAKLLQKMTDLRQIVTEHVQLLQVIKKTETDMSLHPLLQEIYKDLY
Sequence of human RAR-related Orphan Receptor beta (RORb), RORB (gene 6096) (Q92753 whole entry, looked up, the tested form may be a part): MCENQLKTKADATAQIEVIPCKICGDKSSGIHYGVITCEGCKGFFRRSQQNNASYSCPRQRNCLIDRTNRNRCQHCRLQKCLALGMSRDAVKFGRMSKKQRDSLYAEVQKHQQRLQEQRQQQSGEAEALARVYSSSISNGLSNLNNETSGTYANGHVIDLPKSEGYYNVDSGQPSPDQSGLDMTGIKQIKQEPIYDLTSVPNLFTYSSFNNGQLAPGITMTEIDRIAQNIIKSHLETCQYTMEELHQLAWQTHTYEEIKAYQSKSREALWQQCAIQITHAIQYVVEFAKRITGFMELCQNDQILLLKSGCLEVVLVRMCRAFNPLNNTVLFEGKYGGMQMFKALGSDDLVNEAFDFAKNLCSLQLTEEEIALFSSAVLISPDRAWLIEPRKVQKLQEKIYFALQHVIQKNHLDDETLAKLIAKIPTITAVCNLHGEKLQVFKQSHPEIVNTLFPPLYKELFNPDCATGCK
Sequence of Nuclear receptor subfamily 1 group I member 2 (Homo sapiens) (O75469 whole entry, looked up, the tested form may be a part): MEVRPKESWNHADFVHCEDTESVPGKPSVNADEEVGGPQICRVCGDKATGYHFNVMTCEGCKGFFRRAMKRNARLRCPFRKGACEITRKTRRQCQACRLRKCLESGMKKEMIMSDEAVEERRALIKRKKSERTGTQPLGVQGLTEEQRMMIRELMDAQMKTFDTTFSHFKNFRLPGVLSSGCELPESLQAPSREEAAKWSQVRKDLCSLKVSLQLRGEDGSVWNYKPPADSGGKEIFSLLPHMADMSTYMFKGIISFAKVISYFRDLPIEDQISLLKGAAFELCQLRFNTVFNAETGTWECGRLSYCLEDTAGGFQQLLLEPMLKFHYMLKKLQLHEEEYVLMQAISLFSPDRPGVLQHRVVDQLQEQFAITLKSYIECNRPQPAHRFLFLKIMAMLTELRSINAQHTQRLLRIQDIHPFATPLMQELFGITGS
Sequence of Cellular tumor antigen p53 (Homo sapiens) (P04637 whole entry, looked up): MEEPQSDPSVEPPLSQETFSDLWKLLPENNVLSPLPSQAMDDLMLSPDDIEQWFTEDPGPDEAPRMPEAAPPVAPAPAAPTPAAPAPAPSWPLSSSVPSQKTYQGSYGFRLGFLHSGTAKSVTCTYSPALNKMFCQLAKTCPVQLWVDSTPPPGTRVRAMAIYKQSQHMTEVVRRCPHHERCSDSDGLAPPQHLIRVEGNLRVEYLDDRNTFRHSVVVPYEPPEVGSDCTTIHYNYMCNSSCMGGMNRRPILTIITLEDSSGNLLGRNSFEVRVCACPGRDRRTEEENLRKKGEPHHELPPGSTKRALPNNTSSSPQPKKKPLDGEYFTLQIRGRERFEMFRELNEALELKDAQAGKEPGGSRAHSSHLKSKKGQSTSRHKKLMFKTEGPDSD
Sequence of human Peroxisome Proliferator-activated Receptor alpha (PPARa), PPARA (gene 5465) (Q07869 whole entry, looked up, the tested form may be a part): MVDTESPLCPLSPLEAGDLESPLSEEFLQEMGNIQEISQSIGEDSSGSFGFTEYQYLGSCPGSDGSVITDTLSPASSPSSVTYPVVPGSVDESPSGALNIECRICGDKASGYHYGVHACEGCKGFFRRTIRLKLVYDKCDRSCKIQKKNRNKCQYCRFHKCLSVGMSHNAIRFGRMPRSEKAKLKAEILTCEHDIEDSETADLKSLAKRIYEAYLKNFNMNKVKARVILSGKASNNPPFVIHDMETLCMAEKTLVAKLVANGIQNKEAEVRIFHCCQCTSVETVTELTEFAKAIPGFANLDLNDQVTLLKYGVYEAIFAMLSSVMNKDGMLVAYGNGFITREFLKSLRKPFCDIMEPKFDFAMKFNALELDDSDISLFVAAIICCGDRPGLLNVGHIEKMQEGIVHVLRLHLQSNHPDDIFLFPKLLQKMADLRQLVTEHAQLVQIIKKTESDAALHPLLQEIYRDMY
Sequence of human Retinoic Acid Receptor beta (RARb), RARB (gene 5915) (P10826 whole entry, looked up, the tested form may be a part): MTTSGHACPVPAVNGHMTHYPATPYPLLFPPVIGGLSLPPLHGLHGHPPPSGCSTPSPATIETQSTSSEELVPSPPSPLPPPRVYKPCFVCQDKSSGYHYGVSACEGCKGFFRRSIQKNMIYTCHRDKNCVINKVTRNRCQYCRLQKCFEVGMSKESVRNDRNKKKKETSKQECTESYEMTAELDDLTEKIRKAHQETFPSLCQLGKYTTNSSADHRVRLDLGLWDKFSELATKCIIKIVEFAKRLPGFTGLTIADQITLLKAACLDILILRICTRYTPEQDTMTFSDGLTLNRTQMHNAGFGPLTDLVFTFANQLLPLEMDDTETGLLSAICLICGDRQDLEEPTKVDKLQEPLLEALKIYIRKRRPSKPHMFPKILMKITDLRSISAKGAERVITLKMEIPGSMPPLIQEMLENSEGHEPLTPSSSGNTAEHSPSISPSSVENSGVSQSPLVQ
Sequence of human Retinoic Acid Receptor gamma (RARg), RARG (gene 5916) (P13631 whole entry, looked up, the tested form may be a part): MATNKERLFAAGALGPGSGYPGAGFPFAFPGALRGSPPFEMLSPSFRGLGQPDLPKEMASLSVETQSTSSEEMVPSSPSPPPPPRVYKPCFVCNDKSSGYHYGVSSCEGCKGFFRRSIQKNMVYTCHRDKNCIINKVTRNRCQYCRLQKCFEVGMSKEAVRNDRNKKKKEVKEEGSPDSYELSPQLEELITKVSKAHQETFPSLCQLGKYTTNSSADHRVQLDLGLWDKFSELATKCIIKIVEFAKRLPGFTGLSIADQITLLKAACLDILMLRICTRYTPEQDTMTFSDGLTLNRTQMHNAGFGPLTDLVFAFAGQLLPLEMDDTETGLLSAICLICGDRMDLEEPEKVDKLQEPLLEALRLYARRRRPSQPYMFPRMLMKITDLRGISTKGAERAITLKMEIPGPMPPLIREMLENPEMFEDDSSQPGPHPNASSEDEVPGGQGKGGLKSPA

O=C(O)C(Cl)(Cl)Cl
not listed: [16] | [17] | [18] | [19] | [20]
inactive: all other assays above

Clc1ccc(COC(Cn2ccnc2)c2ccc(Cl)cc2Cl)cc1 (stereo unspecified)
inactive: [1] | [2] | [16] | [4] | [5] | [17]
active: [9] 0.0853 µM | [18] 4.84 µM | [14] 0.44 µM

CCOP(=S)(OCC)Oc1ccc(S(C)=O)cc1 (stereo unspecified)
active: [14] 7.06 µM
not listed: [5] | [9] | [16]
inactive: all other assays above

COC(=O)Cc1ccccc1
not listed: [3] | [11] | [12] | [16] | [20]
inactive: all other assays above

Nc1cccc2ccccc12
active: [3] 77.9 µM | [6] 12.4 µM | [13] 7.58 µM
not listed: [11] | [12] | [15] | [16] | [17] | [19] | [20]
inactive: all other assays above

Clc1ccc(C2(Cn3cncn3)CC(Br)CO2)c(Cl)c1 (stereo unspecified)
active: [14] 0.762 µM
inactive: [1] | [2] | [16] | [4] | [5] | [17]

Cc1cc(Cl)ccc1O[C@H](C)C(=O)O
active: [18] 37.4 µM
inactive: [1] | [2] | [16] | [4] | [5] | [9] | [17] | [14] | [15]

CC(C)c1cccc(C(C)C)c1O
active: [14] 4.74 µM
not listed: [3] | [6] | [7] | [8] | [9] | [10] | [13] | [19]
inactive: all other assays above

CC(C#N)CCC#N (stereo unspecified)
inactive: [1] | [2] | [16] | [4] | [5] | [17] | [11] | [18] | [14] | [20]

COc1ccc(C=O)cc1OC
inactive: [1] | [2] | [3] | [4] | [5] | [9] | [18] | [15]

COP(=S)(OC)Oc1ccc(Sc2ccc(OP(=S)(OC)OC)cc2)cc1
active: [3] 3.58 µM | [7] 20 µM | [9] 22.7 µM | [13] 15.7 µM | [18] 13.7 µM | [14] 4.45 µM
not listed: [11] | [12] | [15] | [16] | [19]
inactive: all other assays above

Nc1ccc(-c2ccc(N)c(Cl)c2)cc1Cl
active: [3] 2.66 µM | [4] 5.49 µM | [7] 6.24 µM | [13] 1.84 µM | [18] 11.9 µM | [14] 13.2 µM
inactive: [1] | [2] | [5] | [6] | [8] | [9] | [10] | [15]

O=C(Cc1ccccc1)c1ccccc1
inactive: [1] | [2] | [4] | [5] | [9] | [17] | [11] | [12] | [20]
active: [3] 19.8 µM | [14] 27.8 µM
